# Measurements: the supplement of paper PMC3334620
# Over roughly 33,000 sequences, “E-score (-0.5 to 0.5)” has its median near -0.054; the highest 2% begin near 0.35. This excerpt belongs to a sample that is enriched for the highest values.
# Target: T1, Stb5 (UniProt P38699)
# T1 sequence: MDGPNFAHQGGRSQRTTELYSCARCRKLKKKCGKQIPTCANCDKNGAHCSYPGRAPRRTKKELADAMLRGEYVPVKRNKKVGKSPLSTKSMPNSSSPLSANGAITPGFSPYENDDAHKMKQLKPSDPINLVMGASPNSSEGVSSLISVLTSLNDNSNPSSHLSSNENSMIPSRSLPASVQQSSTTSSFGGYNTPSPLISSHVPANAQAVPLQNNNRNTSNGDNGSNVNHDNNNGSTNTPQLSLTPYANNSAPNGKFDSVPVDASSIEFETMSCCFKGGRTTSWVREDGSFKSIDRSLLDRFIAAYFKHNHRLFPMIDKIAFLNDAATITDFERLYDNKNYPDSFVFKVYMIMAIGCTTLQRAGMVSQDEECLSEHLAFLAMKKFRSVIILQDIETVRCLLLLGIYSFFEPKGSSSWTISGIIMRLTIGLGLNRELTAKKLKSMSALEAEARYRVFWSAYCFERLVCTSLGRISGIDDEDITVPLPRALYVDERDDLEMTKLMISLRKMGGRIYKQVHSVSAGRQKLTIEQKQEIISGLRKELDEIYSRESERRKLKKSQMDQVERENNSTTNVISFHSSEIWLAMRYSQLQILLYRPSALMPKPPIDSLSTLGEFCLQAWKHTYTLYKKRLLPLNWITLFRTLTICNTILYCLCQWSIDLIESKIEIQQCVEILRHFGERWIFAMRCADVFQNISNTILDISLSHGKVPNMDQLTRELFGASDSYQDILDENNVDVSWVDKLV
# Assay: PBM E-score (8-mer binding enrichment) (E-score (-0.5 to 0.5)); higher = stronger / more preferred TF binding
# Details: protein concentration: 200 nM; construct: GST-full length
# Method in brief: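 Yeast transcription factors, full-length or as DNA-binding domains, were expressed with a GST tag using PURExpress in vitro transcription/translation. At about 100-200 nM they were applied to universal all-10-mer Agilent arrays, double-stranded by primer extension on fresh or once-stripped slides. Fluorescent anti-GST detected bound protein, and masliner normalised the scans. E-scores for ungapped eight-base words, pooled with reverse complements, came from the Universal PBM Analysis Suite.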
row,Sequence,PBM E-score
1,ATAATGCC,0.386
2,CCGCCGCC,0.361
3,CGCAGTTC,0.00085
4,GGGAATAC,0.302
5,AGTCCGGC,0.38
6,TACTCCGA,0.234
7,CCCGCGGA,0.322
8,CGGTAGTC,0.18
9,ATAACGCC,0.359
10,AATTGGCC,-0.224
11,GAACCATC,-0.135
12,CTGCCGTC,0.121
13,AAGTCGGT,0.324
14,CAAGTACA,-0.12
15,ACGCCGCG,0.361
16,GTGGGTTA,-0.0789
17,AAATCCCG,0.411
18,CCGCGGTA,0.399
19,ATTACCGG,0.371
20,GGAACAGA,-0.104
21,CAGCCCGC,0.141
22,AAATGGAT,-0.168
23,CGGTACTA,0.474
24,GCGCGGAC,0.292
25,CACGCCGA,0.133

row,Sequence,PBM E-score
1,GACCCCCC,-0.259
2,AATCACCG,0.441
3,CCGATGAC,0.301
4,AGGGTGTC,-0.106
5,AACGTCCA,-0.0958
6,TGCCTTAA,-0.192
7,AGAGTTTA,-0.0332
8,CACCGAAG,0.253
9,TAAAAAGA,0.046
10,CCGGCGGA,0.385
11,CTCTTGTC,-0.198
12,AACCCTTA,-0.147
13,AACATCGC,0.0424
14,AGTTTCTG,-0.117
15,CTTCAAAG,-0.124
16,AAGACCGT,0.382
17,AGTCCGTC,0.389
18,CATCTAGG,-0.139
19,GAACAGCC,-0.134
20,TAGCCGGA,0.279
21,AGACACCA,-0.13
22,ATTGCATA,-0.0781
23,AATGACTC,-0.235
24,GTCCGAAA,0.259
25,CAAAGTGG,-0.254

row,Sequence,PBM E-score
1,ATCACCGG,0.37
2,GCCATTAA,-0.0877
3,CGGAGGTC,0.122
4,GGTTGTAA,0.0915
5,CTCTTGAC,-0.182
6,GAACCGCC,0.187
7,AGGACCGC,0.397
8,GTGAAGCA,-0.165
9,AACGCCGG,0.44
10,AACCCGCA,0.229
11,AACCCGCC,0.276
12,AACGGTGC,0.332
13,AAGGATCT,-0.117
14,ATAATGAA,-0.076
15,GACCGCTC,0.267
16,TACCCCGA,0.407
17,AGGCTCCG,0.246
18,GGAATAAC,0.177
19,AGGGAGCG,-0.0929
20,CTTCCCCA,-0.184
21,GGGATATA,0.272
22,AGGGCAGG,-0.205
23,CGCTCCGA,0.231
24,CCGGGTGA,0.179
25,GCCGCAAA,0.182

row,Sequence,PBM E-score
1,CGCGGTTC,0.205
2,AAACCGGC,0.268
3,TACGGTGA,0.16
4,AACCGCCA,0.167
5,TGGACCAA,-0.112
6,ATCGGCAC,0.339
7,CGGTTCAG,-0.0792
8,GAGCCAGC,0.00015
9,AGTCCGCG,0.339
10,GAATTAAC,-0.0887
11,CGGTAATA,0.457
12,AGCGGACC,0.359
13,TAAGCGGA,0.209
14,CGGTCGGC,0.352
15,GGACGGGA,0.1
16,CGCGGAGA,0.287
17,AGCTCGAA,-0.0836
18,ACACCGCC,0.459
19,ACCCTGTG,-0.19
20,GGACCGCA,0.188
21,TTCTCAAA,-0.128
22,TCACCGAA,0.217
23,CTGACTTC,0.00183
24,AGCGGCCA,0.177
25,AAGCGCCG,0.396

row,Sequence,PBM E-score
1,AGAGGTAC,-0.205
2,ACACCTGT,0.0542
3,CACTGCTC,-0.117
4,ACCGACAC,0.361
5,CTCACCGC,0.164
6,AGAATTCG,-0.146
7,ACGGTGCT,0.409
8,TCACCGGA,0.343
9,CAATTATC,0.215
10,ACCTCACA,-0.181
11,CCGACGCC,0.315
12,ACTCGTCA,-0.163
13,GATAACGA,-0.102
14,TGGCGCCA,0.0517
15,CCCCGACA,0.412
16,AGGTATCC,-0.211
17,AATTTTAT,0.292
18,ATAGCCAC,-0.171
19,CAGCAGGA,-0.194
20,CGCTGGGC,0.106
21,AACGCCAT,-0.106
22,CGTTGTCC,-0.0582
23,GACGCCGA,0.342
24,ACGGAGCC,0.263
25,CCACCGAG,0.0738

row,Sequence,PBM E-score
1,GGCCCGAC,0.358
2,CTCCGCCC,0.397
3,CAGAATCC,-0.0711
4,ATACCTCG,-0.173
5,CGGAAATA,0.399
6,ATCACCTG,0.0314
7,ATAAGACC,0.397
8,CAAGATGG,-0.13
9,AAGCCTCT,-0.318
10,ACCGGTAT,0.336
11,GTTTCTTA,0.00445
12,AGACGCCA,-0.181
13,AAAGCTCG,-0.16
14,TCGCTCCA,-0.126
15,AAGGCCGA,0.46
16,CTGGCAAA,-0.24
17,ACGGGAAC,0.205
18,AACTCTAG,-0.33
19,ACGGCACA,0.0761
20,AGCGGTCA,0.29
21,CATTCCCG,0.203
22,GTCGGGGA,0.382
23,ATCCGCTA,0.155
24,AACTCCCT,-0.0261
25,CGGCGATA,0.463

row,Sequence,PBM E-score
1,AGCGGAGC,0.31
2,CGGCGACG,0.194
3,AGAAACCA,-0.212
4,ACCGCTAC,0.395
5,TGGACTAA,-0.0846
6,ACCGGGCA,0.276
7,CAAAATCG,-0.0979
8,CTATCTCC,0.235
9,TCGCCTCA,-0.162
10,AGGCTCTA,-0.0942
11,GCAAAAGA,-0.0404
12,TCGTTAGA,-0.147
13,AACACTAA,-0.111
14,GGTCCGAA,0.328
15,AAAACCCG,0.379
16,TTCACCAA,-0.0231
17,CCGCCCGG,0.344
18,ACAGCGGG,0.332
19,AAGCCGCC,0.245
20,CCATGCAA,-0.00387
21,CCATCGCG,0.195
22,TACCCCCA,-0.114
